Laboratory results from PubChem BioAssay.
The source made the active and inactive calls.

Experiments:
[1] = binders of probe aFSTL3 on microarray, primary screen, stem cell growth factor project, biochemical, small-molecule microarray, fluorescence 635/667 (AID 1064); details: higher = more signal;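 further: measures binding of the biotinylated anti-FSTL3 antibody to printed compounds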
[2] = binders from COS7 lysate, DM2A8 probe, primary screen, torsin A project, cell lysate, small-molecule microarray, fluorescence 635/667 (AID 1065); details: higher = more signal, COS7 lysate expressing mutant human TOR1A
[3] = binders of probe aFGF2 on microarray, primary screen, stem cell growth factor project, biochemical, small-molecule microarray, fluorescence 635/667 (AID 1067); details: higher = more signal;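 further: measures binding of biotinylated aFGF2 protein to printed compounds on slides; z-score merges feature fluorescence and signal-to-noise across triplicate slides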
[4] = binders of probe aFGF10 on microarray, primary screen, stem cell growth factor project, biochemical, small-molecule microarray, fluorescence 635/667 (AID 1071); details: higher = more signal;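 further: score merges 667 nm spot intensity and signal to noise from triplicate slides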
[5] = biological target: Neurogenic locus notch homolog protein 2 (Homo sapiens) (UniProt Q04721); test: Notch2 binders on small-molecule microarrays, primary screen, biochemical, small-molecule microarray, 635 nm fluorescence, stem cell growth factors (AID 1073); details: Notch2 binding, higher = more signal
[6] = biological target: Pro-neuregulin-1, membrane-bound isoform (Homo sapiens) (UniProt Q02297); test: NRG1 binders on small-molecule microarrays, primary screen, psychiatric disease protein project, biochemical, small-molecule microarray, fluorescence 635/667 (AID 1075); details: NRG1 binding, 635 nm fluorescence, higher = more signal;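 further: score combines 667 nm spot fluorescence with signal to noise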
Sequence of Pro-neuregulin-1, membrane-bound isoform (Homo sapiens) (Q02297 whole entry, looked up, the tested form may be a part, canonical isoform): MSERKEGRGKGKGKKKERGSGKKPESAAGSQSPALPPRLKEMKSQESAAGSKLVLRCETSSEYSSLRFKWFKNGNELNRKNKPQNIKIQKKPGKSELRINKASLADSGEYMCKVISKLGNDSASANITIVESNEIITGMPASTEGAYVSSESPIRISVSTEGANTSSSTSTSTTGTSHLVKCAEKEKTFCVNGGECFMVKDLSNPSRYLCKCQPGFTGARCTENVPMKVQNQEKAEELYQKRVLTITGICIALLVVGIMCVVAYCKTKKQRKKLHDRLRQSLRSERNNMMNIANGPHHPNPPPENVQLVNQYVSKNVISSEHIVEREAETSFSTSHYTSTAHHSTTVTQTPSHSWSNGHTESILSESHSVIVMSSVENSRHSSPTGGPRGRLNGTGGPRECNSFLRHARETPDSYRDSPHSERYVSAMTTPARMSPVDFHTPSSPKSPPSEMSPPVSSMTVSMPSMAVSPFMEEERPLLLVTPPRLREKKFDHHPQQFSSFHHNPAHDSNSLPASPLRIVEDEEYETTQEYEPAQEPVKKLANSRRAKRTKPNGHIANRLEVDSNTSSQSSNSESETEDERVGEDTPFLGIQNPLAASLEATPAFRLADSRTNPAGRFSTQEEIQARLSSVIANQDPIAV

[7] = test system: Neuregulin-1 EGF-like domain; test: binders of neuregulin-1 EGF-like domain, primary screen, biochemical, small-molecule microarray, 635 nm fluorescence (AID 1081); details: small-molecule microarray binding, higher = more signal;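 further: binding of the protein to compounds printed on small-molecule microarray slides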
[8] = FRG1 promoter luciferase signal modulators, primary screen, FRG1 inhibition for FSHD, cell-based, C2C12 myotubes, firefly/Renilla luciferase, luminescence (AID 1084); details: higher = more signal, called active from +8 up or from −8 down
[9] = binders of probe aFST on microarray, primary screen, stem cell growth factor project, biochemical, small-molecule microarray, fluorescence 635/667 (AID 1086); details: higher = more signal;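 further: score merges 667 nm fluorescence with signal-to-noise of each printed compound spot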
[10] = binders of probe aHhip on microarray, primary screen, stem cell growth factor project, biochemical, small-molecule microarray, fluorescence 635/667 (AID 1087); details: higher = more signal;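 further: score merges spot fluorescence at 667nm with spot signal to noise ratio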
[11] = test system: PRMT1 (protein arginine N-methyltransferase 1); test: PRMT1 binders on small-molecule microarrays, primary screen, biochemical, small-molecule microarray, 635 nm fluorescence (AID 1088); details: small-molecule microarray binding, higher = more signal;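 further: binding of Prmt1 protein to compounds spotted on small-molecule microarray slides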
[12] = yeast growth modulation, basal conditions, primary screen, YJM789 clinical isolate, OD600, 24 h (AID 1089);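 further: growth of clinical yeast isolate S. cerevisiae YJM 789 seeded 1000 cells per well; test concentration not given here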; details: S. cerevisiae YJM789 growth, higher = more signal, called active from +8 up or from −8 down
[13] = fission yeast growth modulation, primary screen, strain 972, OD600, 24 h, no modulator (AID 1090);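 further: basal condition with compound alone and no growth modifier present; test concentration not given here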; details: S. pombe 972 growth, higher = more signal, called active from +8 up or from −8 down
[14] = S. cerevisiae growth modulation with rapamycin, primary screen, strain BY4716, OD600, 96 h (AID 1091); details: higher = more signal, called active from +8 up or from −8 down; further: test concentration not given here
[15] = biological target: Torsin-1A-interacting protein 2 (Homo sapiens) (UniProt Q8NFQ8); test: LULL1 binders on small-molecule microarray, primary screen, cell lysate, human LULL1 lysate, 635/667 nm fluorescence (AID 1092); details: hLULL1 lysate binding, 635 nm fluorescence, higher = more signal;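 further: probe is lysate of COS7 cells overexpressing human LULL1; score merges per-feature 667 nm fluorescence with signal-to-noise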
Sequence of Torsin-1A-interacting protein 2 (Homo sapiens) (Q8NFQ8 whole entry, looked up): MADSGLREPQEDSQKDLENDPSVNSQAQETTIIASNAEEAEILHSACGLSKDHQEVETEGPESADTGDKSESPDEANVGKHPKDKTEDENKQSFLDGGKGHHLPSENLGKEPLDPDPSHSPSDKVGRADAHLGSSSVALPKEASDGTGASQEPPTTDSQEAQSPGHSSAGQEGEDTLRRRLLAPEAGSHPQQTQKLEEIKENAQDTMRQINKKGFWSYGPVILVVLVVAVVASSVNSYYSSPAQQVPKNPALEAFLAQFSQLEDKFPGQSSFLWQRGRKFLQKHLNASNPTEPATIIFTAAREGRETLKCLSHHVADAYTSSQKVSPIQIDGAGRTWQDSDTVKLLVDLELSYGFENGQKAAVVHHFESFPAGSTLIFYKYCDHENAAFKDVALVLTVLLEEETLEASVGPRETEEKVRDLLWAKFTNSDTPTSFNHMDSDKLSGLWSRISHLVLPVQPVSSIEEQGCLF

[16] = E. coli growth modulation, two-sided OD650, primary screen, E. coli filamentation project, strain DRC41, 24 h (AID 1093); details: OD650, 24 h, higher = more signal, called active from +8 up or from −8 down;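 further: MC1000 strain lacking acrAB efflux and sulA so SOS filamentation is blocked; test concentration not given here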
[17] = small-molecule microarray binders of probe aLefty2, primary screen, biochemical, biotinylated probe, 635/667 nm fluorescence (AID 1094); details: higher = more signal;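 further: score merges spot fluorescence near 667 nm with spot signal-to-noise ratio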
[18] = test system: Noggin (protein binding on small-molecule microarray); test: Noggin binders on small-molecule microarray, primary screen, biochemical, 635/667 nm fluorescence (AID 1095); details: 635 nm fluorescence, higher = more signal;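 further: score merges 667 nm feature fluorescence with signal to noise over triplicate slides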
[19] = biological target: Neurogenic locus notch homolog protein 3 (Homo sapiens) (UniProt Q9UM47); test: NOTCH3 binders on small-molecule microarray, primary screen, biochemical, 635/667 nm fluorescence (AID 1096); details: NOTCH3 binding, 635 nm fluorescence, higher = more signal
Sequence of Neurogenic locus notch homolog protein 3 (Homo sapiens) (Q9UM47 whole entry, looked up): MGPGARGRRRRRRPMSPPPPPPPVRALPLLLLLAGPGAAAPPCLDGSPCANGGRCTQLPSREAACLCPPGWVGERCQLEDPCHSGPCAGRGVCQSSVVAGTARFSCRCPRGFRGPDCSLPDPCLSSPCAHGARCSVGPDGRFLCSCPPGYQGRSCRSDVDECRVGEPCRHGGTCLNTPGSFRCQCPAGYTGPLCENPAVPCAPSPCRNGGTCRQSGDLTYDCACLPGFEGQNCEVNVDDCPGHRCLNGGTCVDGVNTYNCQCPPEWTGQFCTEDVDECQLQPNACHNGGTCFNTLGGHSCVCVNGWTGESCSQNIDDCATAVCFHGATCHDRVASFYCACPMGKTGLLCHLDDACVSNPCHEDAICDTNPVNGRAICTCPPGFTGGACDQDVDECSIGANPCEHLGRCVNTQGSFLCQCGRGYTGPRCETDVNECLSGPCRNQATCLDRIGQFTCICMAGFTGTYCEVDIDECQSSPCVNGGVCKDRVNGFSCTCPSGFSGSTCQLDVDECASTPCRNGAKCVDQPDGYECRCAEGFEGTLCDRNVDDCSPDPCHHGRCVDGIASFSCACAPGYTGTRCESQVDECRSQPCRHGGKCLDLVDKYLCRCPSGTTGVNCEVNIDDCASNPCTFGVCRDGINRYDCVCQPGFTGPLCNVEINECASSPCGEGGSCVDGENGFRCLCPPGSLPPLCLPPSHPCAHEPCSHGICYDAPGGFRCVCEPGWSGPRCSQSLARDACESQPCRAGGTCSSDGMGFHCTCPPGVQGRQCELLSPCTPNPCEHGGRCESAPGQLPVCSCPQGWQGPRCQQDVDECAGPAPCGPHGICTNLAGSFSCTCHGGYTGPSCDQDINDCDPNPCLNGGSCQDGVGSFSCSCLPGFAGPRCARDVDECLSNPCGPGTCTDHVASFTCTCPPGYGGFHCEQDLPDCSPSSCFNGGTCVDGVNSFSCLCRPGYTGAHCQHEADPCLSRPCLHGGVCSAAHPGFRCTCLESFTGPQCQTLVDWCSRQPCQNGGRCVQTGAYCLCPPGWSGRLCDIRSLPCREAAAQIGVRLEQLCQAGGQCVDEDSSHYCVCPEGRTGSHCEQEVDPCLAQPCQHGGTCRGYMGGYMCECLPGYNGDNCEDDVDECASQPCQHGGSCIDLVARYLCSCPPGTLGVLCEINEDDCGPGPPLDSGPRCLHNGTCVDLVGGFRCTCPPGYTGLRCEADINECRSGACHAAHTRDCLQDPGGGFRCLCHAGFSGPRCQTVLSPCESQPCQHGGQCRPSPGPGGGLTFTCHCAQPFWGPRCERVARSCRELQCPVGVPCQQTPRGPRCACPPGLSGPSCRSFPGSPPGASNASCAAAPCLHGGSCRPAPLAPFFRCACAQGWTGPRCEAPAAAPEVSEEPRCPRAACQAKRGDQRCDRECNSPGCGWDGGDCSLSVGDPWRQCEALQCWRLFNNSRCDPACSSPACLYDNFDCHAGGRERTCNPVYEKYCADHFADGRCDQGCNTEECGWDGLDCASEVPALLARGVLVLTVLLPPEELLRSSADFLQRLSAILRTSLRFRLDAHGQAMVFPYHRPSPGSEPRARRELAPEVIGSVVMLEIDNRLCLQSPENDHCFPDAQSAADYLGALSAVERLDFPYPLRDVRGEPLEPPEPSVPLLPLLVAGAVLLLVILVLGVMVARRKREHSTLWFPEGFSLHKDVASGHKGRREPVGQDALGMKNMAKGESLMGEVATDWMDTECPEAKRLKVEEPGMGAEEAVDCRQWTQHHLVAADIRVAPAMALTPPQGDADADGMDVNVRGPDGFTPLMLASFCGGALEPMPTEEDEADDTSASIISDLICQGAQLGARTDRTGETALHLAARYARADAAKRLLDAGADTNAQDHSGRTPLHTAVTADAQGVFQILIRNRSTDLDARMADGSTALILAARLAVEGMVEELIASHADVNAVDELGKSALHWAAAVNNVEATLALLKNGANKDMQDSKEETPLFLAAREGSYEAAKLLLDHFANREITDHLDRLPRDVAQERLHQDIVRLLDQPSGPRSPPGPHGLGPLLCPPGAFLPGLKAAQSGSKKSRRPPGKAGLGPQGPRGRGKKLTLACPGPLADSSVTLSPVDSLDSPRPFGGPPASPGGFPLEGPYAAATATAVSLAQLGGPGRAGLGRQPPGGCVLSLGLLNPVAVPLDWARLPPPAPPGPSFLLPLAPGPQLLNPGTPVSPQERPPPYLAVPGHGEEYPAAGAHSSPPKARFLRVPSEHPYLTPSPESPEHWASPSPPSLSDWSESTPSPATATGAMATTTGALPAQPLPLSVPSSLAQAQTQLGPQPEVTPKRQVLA

[20] = small-molecule microarray binders of probe aEGFR, primary screen, biochemical, biotinylated probe, 635/667 nm fluorescence (AID 1097); details: higher = more signal;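 further: probe is a biotinylated anti-EGFR antibody binding compounds printed on slides; score combines fluorescence near 667 nm and signal to noise of each spot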

Compound | composite z-score [1] | composite z-score [2] | composite z-score [3] | composite z-score [4] | composite z-score [5] | composite z-score [6] | composite z-score [7] | z-score [8] | composite z-score [9] | composite z-score [10] | composite z-score [11] | z-score [12] | z-score [13] | z-score [14] | composite z-score [15] | z-score [16] | composite z-score [17] | composite z-score [18] | composite z-score [19] | composite z-score [20]
C[C@@H]1CC[C@H]2C(=O)O[C@@H](COc3ccc(C(C)(C)C)cc3)CN2[C@H]1c1ccc(Br)cc1 | -0.348 | 0.0745 | -0.103 | 0.085 | -0.0477 | 0.101 | -0.4 | 0.732 (inactive) | 0.153 | -0.16 | 0.76 | 0.267 (inactive) | -0.0416 (inactive) | -0.264 (inactive) | 0.456 | 0.113 (inactive) | -0.159 | 0.307 | -0.288 | -0.0326
COc1ccc(O[C@H]2C=C[C@@H](c3ccccc3)O[C@@H]2COC(=O)CCC(C)=NOC[C@@H](O)COCc2ccco2)cc1 | 0.776 | -1.81 | -0.411 | -1.98 | -2.67 | -1.28 | -0.649 | 0.838 (inactive) | -2.3 | -0.115 | -1.02 | -1.2 (inactive) | -0.761 (inactive) | -0.244 (inactive) | -1.82 | -0.541 (inactive) | -0.443 | -1.66 | -1.74 | -0.48
CON=C(C)CCN1CCCc2nc(C)c(C)cc21 | -0.411 | -0.205 | -0.0266 | 0.28 | 0.512 | 0.397 | 0.908 | 0.885 (inactive) | 0.192 | 0.12 | 1.43 | -0.596 (inactive) | -0.837 (inactive) | 0.0921 (inactive) | 1.92 | 0.0129 (inactive) | -0.0179 | 0.513 | 0.632 | 0.0376
CCN1C(=O)[C@H]2[C@H]3[C@H](O)[C@H](O)CC(=NNC(=O)OCc4ccccc4)[C@H]3CC[C@H]2C1=O | 0.307 | 0.447 | 0.0572 | -0.0005 | -0.0049 | -0.117 | -0.696 | -0.209 (inactive) | 0.313 | -0.13 | -0.72 | -0.0067 (inactive) | 0.0826 (inactive) | -0.144 (inactive) | -0.3 | -0.667 (inactive) | 0.0166 | 0.667 | -0.169 | -0.132
O=C(NN=C1C[C@@H](O)[C@@H](O)[C@@H]2[C@@H]3C(=O)N(Cc4ccccc4)C(=O)[C@@H]3CC[C@H]12)OCc1ccccc1 | -0.286 | 0.897 | -0.0996 | 0.378 | 0.226 | -0.153 | -0.15 | 0.157 (inactive) | 0.122 | 0.0373 | -0.38 | -0.79 (inactive) | -0.815 (inactive) | -1.27 (inactive) | -0.845 | 0.399 (inactive) | -0.269 | 0.382 | 0.577 | -0.0796
Cc1cc(C)c(-c2cc([C@H](C)ON=C[C@@H](C)[C@H](OCc3ccccc3)C(C)C)on2)c(C)c1 | -0.355 | 0.298 | -0.0901 | 0.0823 | -0.637 | -0.529 | -1.22 | 0.239 (inactive) | -0.342 | 0.0505 | -0.903 | 0.0494 (inactive) | 0.217 (inactive) | 0.817 (inactive) | -0.91 | -0.461 (inactive) | 0.0469 | 0.481 | 0.0065 | -0.067
CCN1C(=O)[C@H]2[C@H]3[C@H](O)[C@H](O)CC(=NO[C@@H]4O[C@H](CO)[C@@H](O)[C@H](O)[C@H]4O)[C@H]3CC[C@H]2C1=O | -0.396 | 1.06 | -0.138 | 0.235 | 1 | 0.259 | 0.108 | -1.07 (inactive) | 0.293 | 0.0274 | -0.26 | -0.862 (inactive) | -0.238 (inactive) | -0.14 (inactive) | -0.127 | 0.12 (inactive) | -0.204 | 0.484 | 0.65 | -0.128
CCOC(=O)[C@H](CC(C)C)NC(=O)CCC1CC(OC(=O)NCCc2ccc(F)cc2)CC2(CCCC(COC(=O)NCCCN3CCCC3=O)O2)O1 (stereo not given in full) | -0.547 | -0.0261 | -0.0922 | 0.403 | 0.951 | -0.0939 | 0.763 | 0.404 (inactive) | -0.015 | -0.0994 | 0.838 | -0.388 (inactive) | 0.531 (inactive) | 0.0799 (inactive) | 1.26 | 0.546 (inactive) | -0.132 | 0.144 | 0.965 | -0.0208
COC(=O)[C@@H]1CC[C@H](C)[C@@H](c2ccc(Br)cc2)N1C(=O)C(F)(F)F | -0.23 | -0.214 | -0.108 | -0.148 | -0.232 | -0.493 | -0.677 | -0.589 (inactive) | -0.249 | -0.412 | -1.18 | 0.61 (inactive) | 0.186 (inactive) | 2.16 (inactive) | 1.25 | 0.11 (inactive) | -0.22 | -0.281 | -0.446 | -0.226
CON(C)C(=O)c1nnc2c(n1)[nH]c1ccccc12 | -0.262 | 0.668 | -0.165 | 0.494 | 0.448 | 0.0309 | 0.823 | 168 (active) | -0.128 | -0.323 | 0.194 | -0.545 (inactive) | 0.577 (inactive) | -0.298 (inactive) | 0.3 | 0.816 (inactive) | -0.0931 | 0.586 | 0.483 | -0.121
